Bioassay records deposited in PubChem BioAssay by National Center for Advancing Translational Sciences (NCATS).
KDM5B inhibitor = inhibitors of human KDM5B histone demethylase; hit rate 2.6% among 220,000; KDM5B demethylase, FDH-coupled NADH fluorescence (FDH is formaldehyde dehydrogenase); Q9UGL1; Potency, µM (top dose mostly 57.7 µM), hits mostly inhibitors; active means well fitted inhibition curve with a large enough effect; inconclusive means small, poorly fitted or top-dose-only effect; inactive means no such curve, though single readings can be large or run the other way; further: potency means the concentration at half of the fitted maximal effect; 0% is about no effect; nearly all actives have a fitted effect of over 70% in size
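qHTS format, multiple compound concentrations. Buffer 50 mM HEPES pH 7.5/0.01% Tween-20; 200 nM KDM5BΔAP final; 10 min compound preincubation; substrate-mix levels 12.5 µM peptide, 25 µM α-KG, 0.25 mM NAD⁺; 30 min RT; ΔRFU.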
IP6K1 inhibitor = inhibitors of human IP6K1. Q92551. IP6K1 kinase, ADP-Glo luminescence, 2 h; hits give low values. activity change, % (series mostly up to about 58 µM). hit rate 0.81% among 140,000. AID 1645851; in the data active means activity change below about -25%; further: on the % scale 0 is the no-effect control and ±100 the full control effect
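ADP-Glo luminescence measures ADP made by human IP6K1 during a 2 h RT reaction with ATP/IP6 (mix at 1.3 mM/130 uM); top library doses 57.5 and 19.1 uM final.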
* hit, by the source's call; i = inactive; ? = inconclusive; . = not tested or not shown. This is a sample that favours compounds with a hit; in the whole collection about 2.8% have one here.

SMILES | KDM5B inhibitor | IP6K1 inhibitor
COc1ccc(CNC(=O)c2nc(-c3ccccc3OC)cc3c2ccn3C)cc1OC | i | -4
CCCN1CCCCC12Cc1ccccc1CN(C(C)=O)C2 (stereo not drawn) | ? | -4
Cc1ccc(-c2ncc(NC(=O)c3cccs3)cn2)cc1 | 32µM* | -5
CCCc1noc(-c2cccn3c(CNC(=O)c4ccccc4C)nnc23)n1 | 13µM* | 3
CCCc1noc(-c2ccn3c(CNC(=O)c4ccoc4)nnc3c2)n1 | i | 9
COc1cccc(C(=O)N2CCCC(Cc3nc(C4CCOCC4)no3)C2)c1 (stereo not drawn) | i | 0
CCCc1noc(-c2cccn3c(CNC(=O)c4ccc(F)cc4Cl)nnc23)n1 | 14µM* | 4
O=C(Cc1cccc(F)c1)N1CCC2(CC1)CN(c1ncccn1)CC2CO (stereo not drawn) | 22µM* | 23
Cc1nn2c(c1-c1ccccc1-c1ccccc1)N(Cc1ccc(C(=O)O)s1)CCC2 | i | 17
Nc1ccc(/C=C/C(=O)c2ccc(Cl)cc2)cc1 | i | .
CN(C)C[C@@H]1CN(c2ncccn2)C[C@H]1NC(=O)Cc1ccccc1F | 32µM* | 7
COc1ccccc1C(=O)NCc1nnc2c(-c3nc(C(C)C)no3)cccn12 | ? | 16
O=C(Cc1ccccc1)NCC(=O)N1CCCCCCNC(=O)CC1c1ccccc1 (stereo not drawn) | i | 3
C=C(C)CNC(=O)CC1COc2ccc(C(=O)NCCOC)cc2N1C (stereo not drawn) | ? | 1
CCCCN1C(=O)CC[C@H]2CN(C(=O)Cc3cnccn3)CC[C@H]21 | i | -3
NCC(=O)N1CCC(n2nccc2NC(=O)Nc2cccc(F)c2)CC1 | ? | -4
COc1cccc(NC(=O)c2ccc(-c3nnc4ccc(NC(=O)C5CCC5)cn34)cc2)c1 | 25µM* | -9
Cc1ccc(C#N)c(NCc2cccnc2Oc2cccc(C(F)(F)F)c2)n1 | 25µM* | -2
COc1nc2nc(CCc3ccccc3)n(C)c2cc1Nc1ccncn1 | i | 13
C=C(Cl)CN1CCN(CC2CCCO2)CC1 (stereo not drawn) | i | .
COCCNC(=O)[C@@H]1C[C@H](Oc2ccccc2)CN1C(=O)Nc1ccc(C)c(C)c1 | i | 2
O=C(OCc1ccccc1)N1CCOCC12CCN(Cc1ccc(F)cc1)CC2 | i | -9
COc1ccc(OCC2(C)COc3ccc(C(=O)NCc4ccc(F)cc4)cc3N2)cc1 (stereo not drawn) | ? | -6
COC(=O)c1cccc(Nc2cc(-c3ccccc3)ncn2)c1 | i | .
Cc1ccc(NC(=O)Cn2ccn3nc(-c4ccccc4)c(CO)c3c2=O)c(C)c1 | 32µM* | -2
SMILES | KDM5B inhibitor | IP6K1 inhibitor
Cc1ccccc1-c1cnc2[nH]cc(CC(=O)N3CCOCC3)c2c1 | 35µM* | -17
O=C(Cc1ccc(F)cc1)NCCc1cnc[nH]1 | i | .
CN1c2cc(C(=O)N3CCOCC3)ccc2OCC1CC(=O)NC(CO)CO (stereo not drawn) | i | 0
C=CC1(C)CC(OC(=O)C(=C)C(O)COC(C)=O)C(C(=C)C(=O)OC)C(O)C1C(=C)CO (stereo not drawn) | . | 8
COc1ccc(S(=O)(=O)Nc2ccccc2CCc2nc3ccccc3n2C)cc1 | i | .
O=C(NC1CCCC1)NC1CCCN(Cc2ccc(-c3cncnc3)cc2)C1 (stereo not drawn) | . | 18
O=C(NCc1nnc2cc(-c3nc(C4CC4)no3)ccn12)C1CCCCC1 | 28µM* | 7
COc1nccnc1NC1CCN(S(=O)(=O)c2cnc[nH]2)CC1 | ? | 7
CCOc1ccc(CNC(=O)c2ccc3c(c2)c(C)c(C)n3Cc2ccccc2)cc1OC | ? | -5
Cc1ccc(C(=O)NC2CCN(c3cc(-c4ccccc4)[nH]n3)C2)cc1 (stereo not drawn) | 14µM* | 1
CCCOc1nccnc1NC1CCN(C(=O)c2cccs2)CC1 | ? | -2
COc1ccc(-c2nc3ccccc3c(=O)n2CCOc2cccc(OC)c2)cc1 | i | .
O=C1CCN(Cc2ccc(O)cc2)CCCC(c2nc(-c3cnccn3)no2)CCN1 (stereo not drawn) | i | 34
CCOC(=O)c1ccc(NC(=O)Cn2c(N(C)Cc3ccccc3)nc(C)cc2=O)cc1 | i | 9
Cc1c(-c2ccccc2F)[nH]c2ccc(CNC(=O)CCN3CCCO3)cc12 | 25µM* | 7
CCC(NC(=O)c1cc(OC)ccc1OC1CCN(C(C)=O)CC1)c1ccc(F)cc1 (stereo not drawn) | 28µM* | -6
O=C(NCC1CC1)c1noc(-c2ccc[nH]c2=O)n1 | i | 9
O=C(Nc1cccc(Cl)c1Cl)c1cc(S(=O)(=O)N2CCC3(CC2)OCCO3)ccc1F | ? | 2
CCOc1ccccc1CN1CCNC(=O)C1CC(=O)NCc1ccco1 (stereo not drawn) | ? | -4
COCCNc1nc2c(c(=O)n(C)c(=O)n2C)n1Cc1ccc(Cl)cc1Cl | i | .
COc1ccc(CNC(=O)C2CCCN(Cc3cccc(-c4cccc(C)c4)c3)C2)cc1 (stereo not drawn) | . | -5
